# Inconclusive results are not listed. Entries that show only a call come without a potency. Active and inactive are the calls of the source. Unless noted, calls follow the shape of the full dose curve.
# Tests used:
# [1] = Nuclear factor erythroid 2-related factor 2/antioxidant responsive element (Nrf2/ARE) small molecule agonists: qHTS cell viability counter screen in human keratinocytes (AID 1919968; active = well fitted curve in the direction sought with a large enough effect in the repeat runs; an effect the other way counts as inactive or inconclusive; also: nearly all actives have a fitted effect of over 55% in size; also: potency is read from the fitted curve at half-maximal effect)
# Summary of the method: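 In human HaCaT keratinocytes stably expressing an ARE-driven luciferase, compound exposure lasted 23 h at 37 C under 5% CO2. Viable cells are quantified with a protease-based fluorogenic reagent (CellTiter-Fluor) read 1 h after addition.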
# [2] = target: Gonadotropin-releasing hormone receptor (Homo sapiens) (UniProt P30968); test: Human gonadotropin-releasing hormone receptor (GnRHR) small molecule agonists, calcium flux assay in GnRHR-HEK293 cells (AID 1920063); also: nearly all actives have a fitted effect of over 35% in size
# Gonadotropin-releasing hormone receptor (Homo sapiens), sequence (P30968 whole entry, looked up): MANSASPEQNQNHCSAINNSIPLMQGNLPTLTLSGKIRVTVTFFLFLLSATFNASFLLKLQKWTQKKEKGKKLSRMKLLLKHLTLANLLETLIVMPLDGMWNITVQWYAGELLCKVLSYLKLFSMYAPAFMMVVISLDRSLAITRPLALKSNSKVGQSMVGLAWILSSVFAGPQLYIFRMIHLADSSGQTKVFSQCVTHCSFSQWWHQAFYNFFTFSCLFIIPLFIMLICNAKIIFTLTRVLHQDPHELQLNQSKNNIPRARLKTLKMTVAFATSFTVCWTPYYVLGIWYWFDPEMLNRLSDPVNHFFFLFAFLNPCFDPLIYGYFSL
# Summary of the method: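 Intracellular calcium rise is the read-out: engineered human GnRHR HEK293 cells, dye-loaded, are exposed to DMSO-dissolved compounds and fluorescence at Ex/Em 480/540 is tracked for 3 min.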
# [3] = target: KiSS-1 receptor (Homo sapiens) (UniProt Q969F8); test: Human kisspeptin (KISS1R) small molecule agonists, calcium flux assay in KISS1R-HEK293 cells (AID 1920064; active = well fitted curve in the direction sought with a large enough effect in the repeat runs; an effect the other way counts as inactive or inconclusive)
# KiSS-1 receptor (Homo sapiens), sequence (Q969F8 whole entry, looked up): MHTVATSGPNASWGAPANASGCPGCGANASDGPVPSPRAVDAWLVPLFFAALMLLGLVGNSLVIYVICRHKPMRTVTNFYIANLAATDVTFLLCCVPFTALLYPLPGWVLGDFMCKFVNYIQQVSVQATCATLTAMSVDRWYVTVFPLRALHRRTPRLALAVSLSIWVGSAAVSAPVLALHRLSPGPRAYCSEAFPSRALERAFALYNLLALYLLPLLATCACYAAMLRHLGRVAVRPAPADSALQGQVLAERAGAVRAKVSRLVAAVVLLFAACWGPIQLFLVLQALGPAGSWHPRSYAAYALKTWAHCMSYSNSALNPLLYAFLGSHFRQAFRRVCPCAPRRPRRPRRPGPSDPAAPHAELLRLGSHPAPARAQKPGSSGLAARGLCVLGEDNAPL
# Summary of the method: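 Concentration-response testing used 15 concentrations in triplicate on human KISS1R-expressing HEK293 cells. Calcium-dependent fluorescence (Ex/Em 480/540) was followed kinetically for 3 min after compound transfer.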
# [4] = G protein-coupled receptor (GPCR) small molecule agonists, calcium flux assay: HEK293 wild type cell line counter screen (AID 1920065)
# Summary of the method: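 Fluorescence intensity signals activation. After overnight (18 h) culture and a 1 h calcium dye load at 37 C, compounds are added by pin tool and the plate read at 480/540 nm for 3 min in 1 s steps.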
# [5] = p53 small molecule agonists, cell-based qHTS assay with human liver microsomes: qHTS cell viability counter screen (AID 1963579); also: nearly all actives have a fitted effect of over 45% in size; also: potency is read from the fitted curve at half-maximal effect
# Summary of the method: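 Cytotoxicity counter screen: p53RE-bla, 4,000 cells/well; 5 h settle, 37 C/5% CO2; cpd + HLM 0.5 mg/mL + NADPH 0.5 mg/mL (final); 16 h, 37 C; CellTiter-Glo, 30 min RT, luminescence.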
# [6] = p53 small molecule agonists, cell-based qHTS assay with rat liver microsomes: qHTS cell viability counter screen (AID 1963580); also: nearly all actives have a fitted effect of over 45% in size
# Summary of the method: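 Counter screen for cytotoxicity under metabolic activation: rat liver microsomes and NADPH, 0.5 mg/mL final each, added with compounds to p53RE-bla HCT-116 cells; 16 h at 37 C, then ATP luminescence read.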
# [7] = p53 small molecule agonists, cell-based qHTS assay: qHTS cell viability counter screen (AID 1963581); also: nearly all actives have a fitted effect of over 45% in size
# Summary of the method: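 Luminescence from CellTiter-Glo, reflecting ATP content, serves as the cytotoxicity measure; it is taken after the 2 h reporter substrate step in HCT-116 p53RE-bla cells dosed for 16 h at 37 C.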
# [8] = p53 small molecule agonists, cell-based qHTS assay (AID 1963582; active = well fitted activation curve with a large enough effect in the signal ratio in the repeat runs, not every such curve was filed as active; the % refers to the signal ratio)
# Summary of the method: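 After plating, p53RE-bla cells sat 5 h in the incubator; compounds or DMSO vehicle were pinned in; a 16 h incubation at 37 C followed; FRET substrate was added and, 2 h later at RT, fluorescence was measured.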
# [9] = target: 5-hydroxytryptamine receptor 2A (Homo sapiens) (UniProt P28223); test: 5-hydroxytryptamine receptor 2A (HTR2A) small molecule antagonists, cell-based qHTS assay (AID 1963586); also: nearly all actives have a fitted effect of over 45% in size; also: potency is read from the fitted curve at half-maximal effect
# 5-hydroxytryptamine receptor 2A (Homo sapiens), sequence (P28223 whole entry, looked up): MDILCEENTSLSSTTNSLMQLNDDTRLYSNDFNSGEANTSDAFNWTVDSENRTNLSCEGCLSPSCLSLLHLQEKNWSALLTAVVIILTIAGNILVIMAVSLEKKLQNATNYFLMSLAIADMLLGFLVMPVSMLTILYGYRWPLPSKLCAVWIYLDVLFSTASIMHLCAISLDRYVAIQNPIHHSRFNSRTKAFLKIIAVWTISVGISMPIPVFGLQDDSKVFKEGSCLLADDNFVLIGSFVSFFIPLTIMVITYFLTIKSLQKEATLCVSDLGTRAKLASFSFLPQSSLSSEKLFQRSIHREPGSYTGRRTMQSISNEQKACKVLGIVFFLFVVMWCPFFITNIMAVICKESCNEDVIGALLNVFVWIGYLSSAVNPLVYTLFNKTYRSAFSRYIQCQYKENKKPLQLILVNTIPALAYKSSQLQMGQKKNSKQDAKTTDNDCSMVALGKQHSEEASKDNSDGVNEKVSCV
# Summary of the method: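 CHO cells stably expressing human HTR2A were plated for 18 h at 37 C, then loaded with calcium dye for 1 h. Compounds were preincubated 5 min at room temperature before DOI (4 nM solution) was added. Kinetic fluorescence was read for 3 min.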
# [10] = target: 5-hydroxytryptamine receptor 2A (Homo sapiens) (UniProt P28223); test: 5-hydroxytryptamine receptor 2A (HTR2A) small molecule agonists, cell-based qHTS assay (AID 1963587); also: nearly all actives have a fitted effect of over 30% in size
# Summary of the method: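 HTR2A-CHO cells, plated 18 h at 37 C/5% CO2, dye-loaded 1 h at 37 C; compounds in DMSO added by pin tool (agonist mode). Intracellular calcium flux read as kinetic fluorescence on FDSS over 2 min at 1 s intervals.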
# [11] = target: Muscarinic acetylcholine receptor M1 (Homo sapiens) (UniProt P11229); test: Cholinergic receptor muscarinic 1 (CHRM1) small molecule antagonists, cell-based qHTS assay (AID 1963588); also: nearly all actives have a fitted effect of over 40% in size
# Muscarinic acetylcholine receptor M1 (Homo sapiens), sequence (P11229 whole entry, looked up): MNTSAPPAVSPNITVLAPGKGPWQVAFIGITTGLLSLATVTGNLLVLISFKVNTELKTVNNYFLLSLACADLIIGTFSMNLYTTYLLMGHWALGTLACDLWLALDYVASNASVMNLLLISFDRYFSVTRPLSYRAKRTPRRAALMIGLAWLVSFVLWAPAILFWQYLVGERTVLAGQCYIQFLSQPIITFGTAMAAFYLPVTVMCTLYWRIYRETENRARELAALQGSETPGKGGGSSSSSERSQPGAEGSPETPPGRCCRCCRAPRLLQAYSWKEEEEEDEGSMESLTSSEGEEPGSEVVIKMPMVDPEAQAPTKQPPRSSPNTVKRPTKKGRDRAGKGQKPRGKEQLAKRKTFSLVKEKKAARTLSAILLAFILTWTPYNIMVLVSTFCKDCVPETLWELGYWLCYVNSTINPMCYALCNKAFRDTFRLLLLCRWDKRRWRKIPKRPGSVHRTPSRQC
# Summary of the method: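 Compounds were tested at 15 concentrations in three independent runs. Dye-loaded CHRM1-CHO cells were exposed 5 min at room temperature before stimulation by acetylcholine added at 50nM. Intracellular calcium was read kinetically on FDSS for 3 min.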
# [12] = target: Muscarinic acetylcholine receptor M1 (Homo sapiens) (UniProt P11229); test: Cholinergic receptor muscarinic 1 (CHRM1) small molecule agonists, cell-based qHTS assay (AID 1963589); also: nearly all actives have a fitted effect of over 35% in size
# Summary of the method: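 Fluorescent calcium dye reports M1 activation in stably transfected CHO cells. Compounds, 15 concentrations, added after 1 h dye loading at 37 C; kinetic reading at 1 sec intervals.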
# [13] = cAMP Responsive Elements (CRE) small molecule agonists, cell-based qHTS assay (AID 1963590)
# Summary of the method: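 Compound exposure lasted 3 h at 37 C/5% CO2 in CRE-bla HEK 293T cells grown in assay medium with 10% dialyzed FBS and 25 mM HEPES. Reporter signal came from LiveBLAzer B/G FRET substrate, 2 h, room temperature.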
# [14] = cAMP Responsive Elements (CRE) small molecule antagonists, cell-based qHTS assay (AID 1963591; active = well fitted inhibition curve with a large enough effect in the signal ratio in the repeat runs, not every such curve was filed as active; the % refers to the signal ratio)
# Summary of the method: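 Stimulation used NKH477 at a final 0.25 uM for 3 h in compound-treated CRE-bla HEK293T cells, seeded 18 h beforehand. Reporter activity was measured with LiveBLAzer B/G FRET substrate after 2 h at room temperature.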
# [15] = target: Beta-2 adrenergic receptor (Homo sapiens) (UniProt P07550); test: Adrenergic beta2 receptor (ADRB2) small molecule antagonists, cell-based qHTS assay (AID 1963592); also: series mostly up to about 92 µM; nearly all actives have a fitted effect of over 50% in size
# Beta-2 adrenergic receptor (Homo sapiens), sequence (P07550 whole entry, looked up): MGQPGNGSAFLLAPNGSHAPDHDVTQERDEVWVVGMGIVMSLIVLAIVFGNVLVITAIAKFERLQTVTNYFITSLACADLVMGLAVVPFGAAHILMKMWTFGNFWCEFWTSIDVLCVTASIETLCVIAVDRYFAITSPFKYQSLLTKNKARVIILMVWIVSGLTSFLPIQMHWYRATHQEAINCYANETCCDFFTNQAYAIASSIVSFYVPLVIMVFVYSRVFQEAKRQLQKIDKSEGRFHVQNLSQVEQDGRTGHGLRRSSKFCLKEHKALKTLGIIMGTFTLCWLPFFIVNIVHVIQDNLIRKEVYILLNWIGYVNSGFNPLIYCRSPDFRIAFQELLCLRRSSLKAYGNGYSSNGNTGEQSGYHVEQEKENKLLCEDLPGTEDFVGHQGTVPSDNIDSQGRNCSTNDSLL
# Summary of the method: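 Assay format: CHO-ADRB2 cells, 18-20hr seeding at 37C/5% CO2, then compound plus 1nM isoproterenol agonist mix for 0.5hr RT. Homogeneous time-resolved fluorescence cAMP detection after 1hr, expressed as 665/615 nm ratio.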
# [16] = target: Beta-2 adrenergic receptor (Homo sapiens) (UniProt P07550); test: Adrenergic beta2 receptor (ADRB2) small molecule agonists, cell-based qHTS assay (AID 1963593);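 also: CHO cells stably overexpressing human ADRB2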
# Summary of the method: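 CHO cells stably over-expressing ADRB2 were plated overnight at 37C, then dosed with compounds plus a stimulation mix containing 100uM IBMX and 25uM Ro-20-1724 for 0.5hr at room temperature. cAMP was measured by HTRF competition, 1hr.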
# [17] = target: D(2) dopamine receptor (Homo sapiens) (UniProt P14416); test: Dopamine D2 receptor (DRD2) small molecule agonists, cell-based qHTS assay (AID 1963594); also: nearly all actives have a fitted effect of over 35% in size
# D(2) dopamine receptor (Homo sapiens), sequence (P14416 whole entry, looked up): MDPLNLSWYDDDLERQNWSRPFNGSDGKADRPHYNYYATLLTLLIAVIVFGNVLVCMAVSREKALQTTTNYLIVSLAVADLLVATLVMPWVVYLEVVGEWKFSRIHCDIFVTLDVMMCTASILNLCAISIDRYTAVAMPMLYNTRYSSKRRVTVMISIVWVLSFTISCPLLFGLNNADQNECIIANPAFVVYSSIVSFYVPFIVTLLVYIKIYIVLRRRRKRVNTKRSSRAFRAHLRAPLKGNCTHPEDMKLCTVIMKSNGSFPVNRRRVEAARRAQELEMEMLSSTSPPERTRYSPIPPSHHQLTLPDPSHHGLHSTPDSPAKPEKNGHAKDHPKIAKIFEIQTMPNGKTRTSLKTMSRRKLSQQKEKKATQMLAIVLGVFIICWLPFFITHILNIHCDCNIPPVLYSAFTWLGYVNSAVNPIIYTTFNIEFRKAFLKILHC
# Summary of the method: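 HEK293 cells stably expressing DRD2 were cultured 24 h at 37 C, then given Ro20-1724 (0.1 mM final) and compounds for 10 min at room temperature. NKH477 (200nM) was then added for 30 min. cAMP was read by HTRF.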
# [18] = target: D(2) dopamine receptor (Homo sapiens) (UniProt P14416); test: Dopamine D2 receptor (DRD2) small molecule antagonists, cell-based qHTS assay (AID 1963595; active = well fitted inhibition curve with a large enough effect in the signal ratio in the repeat runs, with a control signal flat; the % refers to the signal ratio)
# Summary of the method: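 Antagonism was scored as restored cAMP in HEK293-DRD2 cells. These cells were stimulated with 200 nM NKH477 and 12 nM quinpirole for 30 min at room temperature, in the presence of 0.1 mM Ro20-1724.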
# [19] = p53 small molecule agonists, cell-based qHTS assay with rat liver microsomes (AID 1963578)
# Summary of the method: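 Cells carrying a p53 response element–beta-lactamase reporter were plated and rested 5 h, then dosed with compound in DMSO plus rat liver microsomes and NADPH, each at 0.5 mg/mL final. After 16 h at 37 C, LiveBLAzer substrate was added for 2 h.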
# [20] = p53 small molecule agonists, cell-based qHTS assay with human liver microsomes (AID 1963577)
# Summary of the method: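 Fluorescence of the beta-lactamase reporter in p53RE-bla cells, detected with LiveBLAzer substrate (2 h, room temperature, dark), served as the read-out after 16 h compound exposure at 37 C with human liver microsomes and NADPH, each 0.5 mg/mL final.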
SMILES,Potency [1],Potency [2],Potency [3],Potency [4],Potency [5],Potency [6],Potency [7],Potency [8],Potency [9],Potency [10],Potency [11],Potency [12],Potency [13],Potency [14],Potency [15],Potency [16],Potency [17],Potency [18],Potency [19],Potency [20]
CCOC(=O)C(SP(=S)(OC)OC)c1ccccc1 (configuration not stated),inactive,inactive,inactive,inactive,inactive,inactive,inactive,inactive,inactive,inactive,inactive,inactive,inactive,inactive,inactive,inactive,inactive,inactive,,
Clc1ccc(CO/N=C(\Cn2ccnc2)c2ccc(Cl)cc2Cl)c(Cl)c1,23.7 µM (active),inactive,inactive,inactive,inactive,inactive,,,,,,,inactive,,,inactive,inactive,,inactive,
O=C1c2ccccc2C(=O)C1C(=O)C(c1ccccc1)c1ccccc1,inactive,inactive,inactive,inactive,inactive,,inactive,,inactive,inactive,inactive,inactive,,inactive,inactive,,inactive,inactive,inactive,
CCOP(=S)(OCC)SCCS(=O)(=O)CC,inactive,inactive,inactive,inactive,inactive,inactive,inactive,inactive,,inactive,inactive,inactive,inactive,inactive,inactive,inactive,inactive,inactive,,
O=C(O)c1ccccc1C(=O)Nc1cccc2ccccc12,inactive,inactive,inactive,inactive,inactive,inactive,inactive,inactive,inactive,inactive,inactive,inactive,inactive,inactive,inactive,,inactive,inactive,inactive,
CON(C)C(=O)Nc1ccc(Br)c(Cl)c1,inactive,inactive,inactive,,inactive,inactive,,,inactive,inactive,inactive,inactive,,,inactive,,inactive,inactive,,
CNC(=O)Oc1cccc(C(C)C)c1,inactive,inactive,inactive,inactive,inactive,,inactive,,inactive,inactive,,inactive,inactive,inactive,,inactive,inactive,inactive,,
O.O.O.O.O.O.O=S(=O)([O-])[O-].[Ni+2],inactive,inactive,inactive,inactive,inactive,,inactive,,inactive,inactive,inactive,inactive,inactive,inactive,inactive,,inactive,inactive,,
CC(=O)NNc1ccccc1,inactive,inactive,inactive,inactive,,inactive,inactive,,inactive,inactive,inactive,inactive,inactive,inactive,,,inactive,inactive,,
COP(=S)(OC)Oc1cc(Cl)c(Br)cc1Cl,inactive,inactive,inactive,inactive,45.8 µM (active),inactive,inactive,,,inactive,inactive,inactive,,,inactive,inactive,inactive,inactive,,
CCCCn1cc[n+](C)c1.[Cl][Fe-]([Cl])([Cl])[Cl],inactive,inactive,inactive,inactive,inactive,,inactive,,inactive,inactive,inactive,inactive,inactive,inactive,inactive,inactive,,inactive,,
NNCCO,inactive,inactive,inactive,inactive,inactive,,inactive,,inactive,,inactive,inactive,inactive,inactive,inactive,inactive,,inactive,,
CCC1CCC(=O)O1 (configuration not stated),inactive,inactive,inactive,inactive,inactive,inactive,,,inactive,inactive,inactive,,,inactive,inactive,inactive,inactive,inactive,,
C=CC(=O)NCNC(=O)C=C,inactive,inactive,inactive,inactive,,,,,inactive,inactive,,inactive,inactive,,inactive,,inactive,,,
C[C@]12CC[C@H]3[C@@H](CCC4=CC(=O)CC[C@@]43C)[C@@H]1CC[C@@H]2O,inactive,inactive,inactive,inactive,inactive,inactive,inactive,,,,,,,,inactive,,inactive,inactive,,
CCc1cccc(C)c1N(C(=O)CCl)[C@@H](C)COC,inactive,inactive,inactive,,inactive,inactive,inactive,inactive,inactive,inactive,inactive,inactive,inactive,,inactive,,inactive,inactive,inactive,inactive
ClCc1ccc(Cl)cc1Cl,inactive,inactive,inactive,,inactive,inactive,inactive,,inactive,inactive,inactive,inactive,inactive,inactive,inactive,,inactive,inactive,inactive,inactive
Clc1ccccc1-c1ccccc1Cl,55.3 µM (active),inactive,,inactive,inactive,inactive,inactive,inactive,47.9 µM (active),inactive,inactive,inactive,inactive,,inactive,,inactive,inactive,inactive,inactive
O=[N+]([O-])c1ccccc1CCl,inactive,inactive,inactive,,inactive,inactive,inactive,inactive,inactive,inactive,inactive,inactive,inactive,,inactive,,inactive,inactive,,inactive
Cc1cc(C)c(C(=O)P(=O)(C(=O)c2c(C)cc(C)cc2C)c2ccccc2)c(C)c1,inactive,inactive,inactive,,inactive,inactive,inactive,,inactive,,inactive,,,,inactive,inactive,inactive,inactive,inactive,inactive
CCCSP(=O)(OCC)SCCC,inactive,inactive,inactive,inactive,inactive,inactive,,,,inactive,inactive,inactive,,,inactive,,inactive,inactive,,
COC(=O)c1ccccc1S(=O)(=O)NC(=O)Nc1nc(C)cc(C)n1,inactive,inactive,inactive,inactive,inactive,,inactive,,inactive,inactive,inactive,inactive,inactive,inactive,inactive,,inactive,inactive,,
CCCSP(=S)(OCC)Oc1ccc(SC)cc1 (configuration not stated),inactive,inactive,inactive,inactive,,,inactive,inactive,inactive,inactive,,inactive,inactive,inactive,inactive,inactive,,inactive,,
CN,inactive,inactive,inactive,,inactive,inactive,inactive,inactive,inactive,inactive,,inactive,inactive,,inactive,,inactive,,inactive,inactive

# Reference: PubChem BioAssay (Tox21)
